# ERa coact inh = blocks coactivator binding to human estrogen receptor alpha; inhibition, % at 25.6 µM; P03372; TR-FRET ER-alpha LBD / SRC-1 peptide, estradiol-bound; AID 629; hit rate 1.7% among 86,000; in the data active means inhibition above about 50%;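 further: 0% = receptor plus peptide control and 100% = peptide only without receptor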
# Target sequence (P03372 whole entry, looked up, the tested form may be a part): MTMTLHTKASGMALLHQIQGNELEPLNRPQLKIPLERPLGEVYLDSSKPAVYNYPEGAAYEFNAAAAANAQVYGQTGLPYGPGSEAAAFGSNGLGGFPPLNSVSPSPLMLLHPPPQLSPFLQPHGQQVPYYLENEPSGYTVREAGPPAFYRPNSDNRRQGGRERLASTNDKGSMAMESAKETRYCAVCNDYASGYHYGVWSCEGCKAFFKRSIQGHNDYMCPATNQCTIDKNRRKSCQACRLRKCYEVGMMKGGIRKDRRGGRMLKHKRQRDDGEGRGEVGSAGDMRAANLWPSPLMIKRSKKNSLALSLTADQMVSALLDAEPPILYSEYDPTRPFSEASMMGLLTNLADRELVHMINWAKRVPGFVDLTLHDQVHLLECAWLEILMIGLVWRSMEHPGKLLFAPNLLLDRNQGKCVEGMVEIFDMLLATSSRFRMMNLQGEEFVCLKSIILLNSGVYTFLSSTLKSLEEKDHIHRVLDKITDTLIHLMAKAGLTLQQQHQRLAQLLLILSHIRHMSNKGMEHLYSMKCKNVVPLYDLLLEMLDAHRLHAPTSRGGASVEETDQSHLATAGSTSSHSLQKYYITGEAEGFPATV
# ERb SRC1 inh = ER-beta (human) coactivator binding inhibition. Q92731. TR-FRET ER-beta LBD / SRC1-Cy5 peptide binding; receptor agonist-loaded with 1 µM estradiol. inhibition, % at 25.6 µM. hit rate 1.3% among 86,000;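 active means compounds whose percent inhibition of the receptor-coactivator binding signal exceeds about 50% in the single-dose screen, limit read from the data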;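 further: 0% = receptor plus peptide wells without compound and 100% = peptide-only wells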
# Mac1 fbg enh = enhancers of human CD11b/CD18 binding to fibrinogen. P05107+P11215. K562 CD11b/CD18 adhesion to fibrinogen, ATPlite luminescence. activation, % at 10 µM. hit rate 0.07% among 93,000;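 active means 10 µM primary screen giving 50% or more activity, confirmed by 40% or more on retest at that dose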
# ERa coact pot = enhances coactivator binding to human estrogen receptor alpha | TR-FRET ERalpha-LBD/SRC-Cy5 coactivator binding, 2 h; 100 = basal binding, no effect | AID 639 | hit rate 1.3% among 86,000 | coactivator binding (% of control), % at 25.6 µM | P03372; in the data active means activity above about 200%;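 further: binding measured in presence of low estradiol as agonist stimulus; 0% = peptide alone without receptor and 100% = receptor with peptide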
# Mac1 fbg inh = CD11b/CD18-fibrinogen binding inhibition. inhibition, % at 10 µM. K562 CD11b/CD18 adhesion to fibrinogen, ATPlite luminescence; Mn2+ added to activate the integrin. hit rate 0.54% among 93,000. P05107+P11215;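 active means primary inhibition of 50% or more at 10 µM, then 40% or more on retest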
# Active calls of the source: *; nt = no result given; + = active, no number; [ ] = remark or other dose. Compounds with a hit are over-represented: about 3.1% of the library has one in this group of screens.
SMILES,ERa coact inh,ERb SRC1 inh,Mac1 fbg enh,ERa coact pot,Mac1 fbg inh
Cc1nn(-c2ccc(Cl)cc2)c2sc(C(=O)N3CCN(C(=O)c4ccco4)CC3)cc12,-2,6,0,101,-11
COc1cccc(-c2cc(C(=O)Nc3cc(C)nn3-c3ccccc3)no2)c1,-64,-25,-3,455*,25
Cc1ccc(S(=O)(=O)c2cc3c(=O)n4ccccc4nc3n(CC3CCCO3)c2=N)cc1 (centres undefined),12,32,nt,70,nt
C=CCn1c(SCc2csc(C)n2)nc2sc3c(c2c1=O)CCCCC3,-2,6,0,96,15
CCOC(=O)c1cccc(NC(=O)COC)c1,-3,-2,-4,97,-11
COc1ccc(-c2nc3ccccc3o2)cc1NC(=O)c1ccc(Br)o1,20,1,2,257*[fluorescence artefact?],-20
O=C(Nc1nnc(-c2cccs2)o1)c1cccc(C(F)(F)F)c1,3,15,1,103,72*
CCOC(=O)c1ccc(NC(=O)COc2ccc(-n3cnnn3)cc2)cc1,91*[fluorescence artefact?],82*[fluorescence artefact?],nt,14,nt
CC(=C1C(=O)c2ccccc2C1=O)N1CCN(Cc2ccccc2)CC1,0,-2,-4,714*[fluorescence artefact?],-27
Cc1ccc(-c2cc3nc(-c4ccccc4)cc(N4CCC5(CC4)OCCO5)n3n2)cc1,-12,9,nt,284*[fluorescence artefact?],nt
COc1ccc(C(CC(=O)O)NS(=O)(=O)c2ccc(C)cc2)cc1 (centres undefined),0,-12,0,98,51*
Fc1ccc(OCc2nnc(SCCN3CCOCC3)o2)cc1,-4,-11,nt,115,nt
Cc1cc(C)cc(NC(=O)C2CCCN(c3nc(C)cc(C)n3)C2)c1 (centres undefined),4,75*[fluorescence artefact?],2,90,-9
CCOC(=O)Cc1ccc(NS(=O)(=O)c2ccc(SC)cc2)cc1,54*,18,nt,52,nt
Cc1nn(-c2ccccc2)c(C)c1NC(=O)c1cccs1,-3,-10,-4,93,-2
Cc1sc(NC(=O)CSc2nnc(-c3ccc(F)cc3)o2)c(C#N)c1C,52*,20,-1,101,4
O=C(Nc1ccc(N2CCN(c3ccc(O)cc3)CC2)cc1)Oc1ccccc1,95*[fluorescence artefact?],57*[fluorescence artefact?],96,30,-9
Cc1oc(-c2ccc(F)cc2)cc1-c1nn2c(-c3ccco3)nnc2s1,82*[fluorescence artefact?],51*[fluorescence artefact?],nt,83,nt
CCNC(=O)CC1C(=O)N(c2ccc(F)cc2)C(=O)N1Cc1ccc(OC)cc1 (centres undefined),55*[fluorescence artefact?],-3,0,138,-6
CC(C)n1c(SCC(=O)Nc2nc3c(s2)CCCC3)nc2c1c(=O)n(C)c(=O)n2C,2,-14,nt,97,nt
CC(Oc1ccc(Cl)cc1Cl)C(=O)Nc1ccc2oc(-c3ccncc3)nc2c1 (centres undefined),26,41,-8,327*,98
COc1cc2[nH]c(=O)n(CCCCCC(=O)NCCc3c[nH]c4ccccc34)c(=O)c2cc1OC,-5,0,-1,101,6
CCC(=O)n1nc(-c2ccc(Cl)cc2)nc1NCc1ccccc1,11,7,-7,70,-1
COCCNS(=O)(=O)c1cc(-c2nn(C)c(=O)c3ccccc23)ccc1C,2,16,1,98,-5
c1ccc(CNc2ncnc3ccccc23)cc1,5,2,-4,121,66*
SMILES,ERa coact inh,ERb SRC1 inh,Mac1 fbg enh,ERa coact pot,Mac1 fbg inh
NC(=O)c1oc2ccccc2c1NC(=O)c1nc2ccccc2s1,22,26,11,493*,-12
O=C(Nc1cccc(C(F)(F)F)c1)c1cc(S(=O)(=O)N2CCCCC2)ccc1N1CCOCC1,-1,5,nt,116,nt
Cc1ccc(C(=O)OCC(=O)NCc2ccco2)cc1,17,-3,-1,99,-16
COc1ccc(OCCC(=O)OCC(=O)NCc2ccco2)cc1,81*,50,-1,233*[fluorescence artefact?],12
CCCc1cc(NCC2CCCO2)n2c(nc3ccccc32)c1C#N (centres undefined),-5,-4,1,104,4
CCOc1ccc(NC(=O)Nc2cc(C)ccc2F)cc1,4,-3,-4,91,-38
CCN1CCN(Cc2ccc(NC(=O)Nc3ccccc3Cl)cc2)CC1,-5,11,6,261*,4
Cc1ccccc1NC(=O)Cn1c(NCC(C)O)nc2ccccc21 (centres undefined),nt,nt,-2,nt,1
CCCCc1nc2sc3c(SCC(=O)NCc4ccco4)ncnc3c2c2c1CCC2,34,43,nt,575*[fluorescence artefact?],nt
CCOP(=O)(OCC)C(C#N)=C1SCN(c2ccccc2)CS1,6,-11,nt,83,nt
CCOC(=O)c1c(NS(=O)(=O)c2ccc(Br)cc2)sc2c1CCC2,61*[fluorescence artefact?],56*,nt,42,nt
Oc1ccccc1-c1nc(N2CCN(Cc3ccccc3)CC2)c2ccccc2n1,-12,-3,-4,237*[fluorescence artefact?],-3
Cc1cc(NC(=O)c2cc(-c3ccccc3)on2)n(-c2ccccc2)n1,-10,11,-2,529*[fluorescence artefact?],5
Cc1cccc(C(C)C)c1NC(=O)C1CN(S(=O)(=O)c2ccccc2)CCN1S(=O)(=O)c1ccccc1 (centres undefined),nt,nt,0,nt,12
O=C(NCCO)C(F)(F)C(F)(F)C(F)(F)OC(F)(C(=O)NCCO)C(F)(F)F (centres undefined),-2,-8,2,110,12
COc1ccc2c(c1)Cc1sc(NC(=O)c3ccccc3)nc1-2,-1,1,-3,113,7
O=C(CSc1nnc(COc2ccccc2)n1Cc1ccco1)NCc1ccco1,46,39,1,133,-4
C=CCC(NC(C)c1ccccc1)c1ccco1 (centres undefined),-2,10,nt,97,nt
Cc1cc(NC(=O)Cc2cccs2)no1,97*[fluorescence artefact?],89*[fluorescence artefact?],90,17,-2
COc1ccccc1NC(=O)c1ccc(Br)o1,30,41,-2,111,-20
CCOC(=O)c1ccccc1NC(=O)CSc1ccccc1,3,6,nt,116,nt
COCC(=O)Nc1nnc(Cc2ccc(OC)cc2)s1,27,55*,nt,108,nt
Cc1nn(-c2ccccc2)c(Cl)c1/C=N/Nc1ccc(S(=O)(=O)Nc2ccccc2C(=O)O)cc1[N+](=O)[O-],89*,64*,nt,23,nt
CCOC(=O)c1ccc(N2Cc3ccccc3C2=N)cc1,nt,nt,-1,nt,24
O=C(Nc1ncc(Cc2cccc(Cl)c2)s1)c1ccc([N+](=O)[O-])cc1,nt,nt,6,nt,72
SMILES,ERa coact inh,ERb SRC1 inh,Mac1 fbg enh,ERa coact pot,Mac1 fbg inh
CCN1C(=O)c2cccc3c(NC(=O)c4ccc5c(c4)OCCO5)ccc1c23,7,2,31,255*,8
CCc1nnc2n1N=C(c1ccc(-c3cc(Cl)ccc3Cl)o1)CS2,59*,34,48,79,0
COc1ccc(Cl)cc1NC(=O)CSc1ncnc2c1oc1ccccc12,38,16,nt,230*,nt
Cc1ccc2nc(-c3cccc(N)c3)oc2c1,0,-1,-3,88,59*
CCN(CC)C(=O)CSCc1cnn(-c2ccccc2)c1-n1cccc1,-10,-14,2,100,-2
CCOC(=O)C(CCC(=O)O)(CCC(C)C)c1csc(N)n1 (centres undefined),-10,-15,-4,+[fluorescence artefact?],-5

# Bioassay records from PubChem BioAssay.
